For one sequence, binding signal results are on record in publication PMC7862700, “An all-to-all approach to the identification of sequence-specific readers for epigenetic DNA modifications on cytosine”.

Holding throughout (assay): DAPPL (digital affinity profiling via proximity ligation, sequencing); 10 mM Tris-HCl pH 7.5, 50 mM NaCl, 1 mM DTT, 4% glycerol, room temperature, 30 min; GST-TFs on glutathione beads, 16-mer random dsDNA library, 0.1% formaldehyde crosslink after washing; high values mean tight binding
What all share (settings): protein: recombinant; tags: N-terminal GST; dsDNA, one strand shown

In one assay the target is T1, ELK1 (Homo sapiens, UniProt P19419 1-428).
T1 sequence: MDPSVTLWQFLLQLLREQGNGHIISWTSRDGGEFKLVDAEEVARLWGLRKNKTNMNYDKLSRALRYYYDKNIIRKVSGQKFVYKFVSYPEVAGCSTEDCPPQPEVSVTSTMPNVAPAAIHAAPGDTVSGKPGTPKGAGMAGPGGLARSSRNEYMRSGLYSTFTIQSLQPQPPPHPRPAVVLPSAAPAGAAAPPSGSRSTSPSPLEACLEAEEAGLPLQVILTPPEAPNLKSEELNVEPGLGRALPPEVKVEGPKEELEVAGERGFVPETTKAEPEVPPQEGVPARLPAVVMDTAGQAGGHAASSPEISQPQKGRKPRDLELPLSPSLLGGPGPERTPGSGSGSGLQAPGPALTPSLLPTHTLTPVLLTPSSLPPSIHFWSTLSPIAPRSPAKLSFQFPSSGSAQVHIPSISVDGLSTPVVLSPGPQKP
In short, it runs like this:
(§1)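 Human transcription factors carrying a GST fusion were produced in yeast, bound to glutathione beads, tagged with DNA barcodes and pooled together with a tag-only sample. Each pool was held with 200 nmole of a random double-stranded 16-mer DNA library in Tris/NaCl/DTT/glycerol buffer for 30 min at room temperature, then washed, crosslinked in 0.1% formaldehyde, proximity-ligated with BsaI/T4 ligase (1 h, 37 °C), PCR-amplified and sequenced on an Illumina NextSeq500. Binding signal is the read frequency of each hexamer for a given factor divided by its frequency in the tag-only sample.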

The next assay addresses T2, ERG (Homo sapiens, UniProt P11308 1-479).
T2 sequence: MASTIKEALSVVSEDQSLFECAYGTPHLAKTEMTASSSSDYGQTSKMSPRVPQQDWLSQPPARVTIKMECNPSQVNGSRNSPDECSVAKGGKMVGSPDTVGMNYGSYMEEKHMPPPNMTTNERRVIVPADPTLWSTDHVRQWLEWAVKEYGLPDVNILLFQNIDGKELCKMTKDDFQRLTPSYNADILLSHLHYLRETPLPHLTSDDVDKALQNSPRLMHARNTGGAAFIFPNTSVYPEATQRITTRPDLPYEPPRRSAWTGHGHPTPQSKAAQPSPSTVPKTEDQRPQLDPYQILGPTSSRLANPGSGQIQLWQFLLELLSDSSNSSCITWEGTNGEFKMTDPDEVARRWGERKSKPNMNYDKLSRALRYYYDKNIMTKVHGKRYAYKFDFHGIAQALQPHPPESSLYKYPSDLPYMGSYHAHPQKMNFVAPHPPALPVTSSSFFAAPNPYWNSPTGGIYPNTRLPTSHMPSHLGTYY
In short, it runs like this: as §1

For a further assay, the target named is T3, EHF (Homo sapiens, UniProt Q9NZC4 1-300).
T3 sequence: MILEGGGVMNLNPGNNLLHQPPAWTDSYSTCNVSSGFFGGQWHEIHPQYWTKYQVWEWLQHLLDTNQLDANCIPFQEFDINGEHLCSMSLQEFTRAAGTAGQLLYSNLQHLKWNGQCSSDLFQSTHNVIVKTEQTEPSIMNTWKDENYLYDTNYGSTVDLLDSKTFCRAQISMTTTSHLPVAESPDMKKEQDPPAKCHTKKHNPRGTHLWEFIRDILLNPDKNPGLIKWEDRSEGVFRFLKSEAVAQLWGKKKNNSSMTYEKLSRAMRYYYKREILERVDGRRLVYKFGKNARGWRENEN
In short, it runs like this: as §1

The target of a further assay is SPIB (Homo sapiens, UniProt Q01892 1-262). The method in brief:
as §1

A further assay addresses T4, FEV (Homo sapiens, UniProt Q99581 1-238).
T4 sequence: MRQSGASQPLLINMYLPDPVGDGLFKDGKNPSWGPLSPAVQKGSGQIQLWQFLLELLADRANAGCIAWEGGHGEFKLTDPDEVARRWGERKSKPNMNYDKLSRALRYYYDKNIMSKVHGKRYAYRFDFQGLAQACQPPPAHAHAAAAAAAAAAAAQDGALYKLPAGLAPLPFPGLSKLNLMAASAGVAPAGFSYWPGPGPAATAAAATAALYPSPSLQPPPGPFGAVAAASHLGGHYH
The method in brief:
as §1

The target of another assay is ELF4 (Homo sapiens, UniProt Q99607 1-663). The method in brief: as §1
ELF4, sequence (Q99607 whole entry): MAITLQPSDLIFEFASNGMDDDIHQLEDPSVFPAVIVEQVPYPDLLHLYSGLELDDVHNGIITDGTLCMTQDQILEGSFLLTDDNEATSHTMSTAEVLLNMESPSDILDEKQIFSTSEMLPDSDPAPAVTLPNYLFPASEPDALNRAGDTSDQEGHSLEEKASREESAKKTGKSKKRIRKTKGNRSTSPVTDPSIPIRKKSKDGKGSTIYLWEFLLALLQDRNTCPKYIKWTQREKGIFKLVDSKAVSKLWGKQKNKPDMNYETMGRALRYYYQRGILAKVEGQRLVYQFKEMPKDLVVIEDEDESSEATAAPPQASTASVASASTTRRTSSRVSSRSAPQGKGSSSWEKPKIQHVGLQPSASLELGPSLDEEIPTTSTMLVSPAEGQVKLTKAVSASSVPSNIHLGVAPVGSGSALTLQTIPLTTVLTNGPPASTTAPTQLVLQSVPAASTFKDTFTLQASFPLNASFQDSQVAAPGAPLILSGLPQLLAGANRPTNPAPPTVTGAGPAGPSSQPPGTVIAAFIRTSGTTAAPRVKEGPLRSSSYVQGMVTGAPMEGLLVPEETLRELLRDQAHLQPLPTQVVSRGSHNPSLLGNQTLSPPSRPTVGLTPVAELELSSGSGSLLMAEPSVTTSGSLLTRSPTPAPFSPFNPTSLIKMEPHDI
For the next assay, the target named is T5, ELK4 (Homo sapiens, UniProt P28324-2 1-405).
T5 sequence: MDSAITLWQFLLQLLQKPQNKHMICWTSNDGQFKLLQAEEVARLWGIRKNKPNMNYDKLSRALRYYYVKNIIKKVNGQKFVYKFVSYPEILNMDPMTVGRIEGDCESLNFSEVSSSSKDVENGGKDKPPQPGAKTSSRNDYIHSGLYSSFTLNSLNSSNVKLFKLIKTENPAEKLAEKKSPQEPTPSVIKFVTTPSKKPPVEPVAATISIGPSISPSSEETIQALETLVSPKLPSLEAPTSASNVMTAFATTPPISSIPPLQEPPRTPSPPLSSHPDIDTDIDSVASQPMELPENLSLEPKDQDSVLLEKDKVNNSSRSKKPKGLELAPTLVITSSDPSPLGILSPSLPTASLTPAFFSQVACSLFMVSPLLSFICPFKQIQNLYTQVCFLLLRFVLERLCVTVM
In short, it runs like this:
as §1

The next assay addresses T6, ETV2 (Homo sapiens, UniProt O00321 1-342).
T6 sequence: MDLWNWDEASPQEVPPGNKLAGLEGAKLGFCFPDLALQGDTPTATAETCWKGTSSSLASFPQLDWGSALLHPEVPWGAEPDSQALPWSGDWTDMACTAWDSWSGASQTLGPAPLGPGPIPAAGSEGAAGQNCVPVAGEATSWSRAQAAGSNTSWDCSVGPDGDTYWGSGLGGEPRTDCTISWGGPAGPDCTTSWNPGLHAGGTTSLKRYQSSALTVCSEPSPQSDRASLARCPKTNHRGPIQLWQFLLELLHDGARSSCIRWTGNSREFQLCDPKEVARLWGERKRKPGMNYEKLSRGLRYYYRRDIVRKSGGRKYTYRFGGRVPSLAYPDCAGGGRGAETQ
The method in brief:
as §1

The target in a further assay is ETV1 (Homo sapiens, UniProt P50549 1-477). In short, it runs like this: as §1
ETV1, sequence (P50549 whole entry): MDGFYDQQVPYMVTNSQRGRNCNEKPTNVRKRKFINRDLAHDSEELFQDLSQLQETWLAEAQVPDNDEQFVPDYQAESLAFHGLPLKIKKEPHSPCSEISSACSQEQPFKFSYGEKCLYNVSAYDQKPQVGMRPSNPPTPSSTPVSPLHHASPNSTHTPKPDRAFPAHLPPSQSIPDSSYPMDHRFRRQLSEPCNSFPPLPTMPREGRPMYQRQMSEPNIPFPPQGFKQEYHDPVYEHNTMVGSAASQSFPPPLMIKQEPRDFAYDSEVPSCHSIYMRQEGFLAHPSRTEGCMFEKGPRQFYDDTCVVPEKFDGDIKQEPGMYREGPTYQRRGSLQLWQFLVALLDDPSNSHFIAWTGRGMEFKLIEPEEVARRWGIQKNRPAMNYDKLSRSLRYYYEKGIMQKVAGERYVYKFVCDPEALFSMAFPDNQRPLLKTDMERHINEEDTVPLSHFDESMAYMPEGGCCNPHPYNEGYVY
Another assay concerns the target T7, ERF (Homo sapiens, UniProt P50548 1-548).
T7 sequence: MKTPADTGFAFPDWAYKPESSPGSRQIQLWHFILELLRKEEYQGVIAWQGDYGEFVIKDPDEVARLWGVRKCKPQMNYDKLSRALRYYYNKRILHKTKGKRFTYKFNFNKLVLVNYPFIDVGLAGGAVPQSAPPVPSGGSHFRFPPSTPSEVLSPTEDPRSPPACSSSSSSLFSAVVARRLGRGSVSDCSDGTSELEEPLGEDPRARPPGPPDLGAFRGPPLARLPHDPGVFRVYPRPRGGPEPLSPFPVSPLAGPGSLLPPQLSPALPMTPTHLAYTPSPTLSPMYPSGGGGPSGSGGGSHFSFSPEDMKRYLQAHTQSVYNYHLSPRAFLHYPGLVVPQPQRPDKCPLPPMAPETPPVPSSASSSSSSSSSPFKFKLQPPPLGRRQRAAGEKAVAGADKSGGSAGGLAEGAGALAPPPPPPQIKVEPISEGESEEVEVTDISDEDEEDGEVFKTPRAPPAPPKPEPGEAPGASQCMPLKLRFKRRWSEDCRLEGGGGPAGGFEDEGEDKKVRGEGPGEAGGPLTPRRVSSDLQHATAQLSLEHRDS
In short, it runs like this: as §1

For another assay, the target named is T8, ETV3L (Homo sapiens, UniProt Q6ZN32 1-361).
T8 sequence: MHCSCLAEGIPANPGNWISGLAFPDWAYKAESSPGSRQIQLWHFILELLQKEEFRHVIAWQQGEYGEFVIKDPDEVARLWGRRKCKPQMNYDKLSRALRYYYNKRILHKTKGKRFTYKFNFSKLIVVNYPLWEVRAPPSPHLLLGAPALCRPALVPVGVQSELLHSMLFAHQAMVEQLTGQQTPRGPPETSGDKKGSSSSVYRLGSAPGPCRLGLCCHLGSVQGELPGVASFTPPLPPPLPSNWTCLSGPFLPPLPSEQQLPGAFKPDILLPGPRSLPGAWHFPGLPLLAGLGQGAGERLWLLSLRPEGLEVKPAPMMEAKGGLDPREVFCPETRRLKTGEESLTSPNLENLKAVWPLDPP
The method in brief:
as §1

Another assay has as its target T9, ETS2 (Homo sapiens, UniProt P15036 1-469).
T9 sequence: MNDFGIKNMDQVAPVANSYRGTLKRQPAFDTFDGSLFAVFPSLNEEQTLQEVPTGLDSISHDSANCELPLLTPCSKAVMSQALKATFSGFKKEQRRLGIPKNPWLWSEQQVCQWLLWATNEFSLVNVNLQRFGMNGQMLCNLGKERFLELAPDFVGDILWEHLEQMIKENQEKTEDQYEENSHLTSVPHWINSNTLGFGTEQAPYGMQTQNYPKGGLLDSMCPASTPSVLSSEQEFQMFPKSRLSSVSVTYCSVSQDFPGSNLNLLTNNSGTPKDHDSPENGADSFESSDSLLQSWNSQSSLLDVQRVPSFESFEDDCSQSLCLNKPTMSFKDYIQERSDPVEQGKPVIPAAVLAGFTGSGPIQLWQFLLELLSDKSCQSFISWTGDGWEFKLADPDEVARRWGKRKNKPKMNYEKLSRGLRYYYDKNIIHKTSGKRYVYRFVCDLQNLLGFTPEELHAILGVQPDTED
The method in brief:
as §1

In a further assay the target is T10, SPDEF (Homo sapiens, UniProt O95238 1-335).
T10 sequence: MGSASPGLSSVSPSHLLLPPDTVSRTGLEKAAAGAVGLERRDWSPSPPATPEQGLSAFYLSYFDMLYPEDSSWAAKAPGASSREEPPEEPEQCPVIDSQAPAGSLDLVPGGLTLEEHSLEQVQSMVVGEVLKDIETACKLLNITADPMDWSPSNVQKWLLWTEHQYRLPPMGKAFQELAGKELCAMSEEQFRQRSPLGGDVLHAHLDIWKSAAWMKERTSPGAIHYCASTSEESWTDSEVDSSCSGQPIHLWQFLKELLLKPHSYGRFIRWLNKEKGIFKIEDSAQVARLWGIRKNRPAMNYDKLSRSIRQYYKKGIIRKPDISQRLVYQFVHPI
The method in brief: as §1

The target in another assay is T11, ETV7 (Homo sapiens, UniProt Q9Y603 1-341).
T11 sequence: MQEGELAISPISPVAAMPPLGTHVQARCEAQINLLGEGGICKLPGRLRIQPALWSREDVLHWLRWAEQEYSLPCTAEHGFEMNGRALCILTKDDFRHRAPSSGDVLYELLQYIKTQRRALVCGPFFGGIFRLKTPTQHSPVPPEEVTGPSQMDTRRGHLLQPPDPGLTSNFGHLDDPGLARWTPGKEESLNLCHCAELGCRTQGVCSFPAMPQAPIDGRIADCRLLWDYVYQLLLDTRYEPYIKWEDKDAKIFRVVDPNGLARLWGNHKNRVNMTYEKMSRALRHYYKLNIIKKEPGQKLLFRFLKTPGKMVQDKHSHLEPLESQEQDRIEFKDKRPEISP
The method in brief:
as §1

The target in the next assay is T12, ETV3 (Homo sapiens, UniProt P41162-2 1-143).
T12 sequence: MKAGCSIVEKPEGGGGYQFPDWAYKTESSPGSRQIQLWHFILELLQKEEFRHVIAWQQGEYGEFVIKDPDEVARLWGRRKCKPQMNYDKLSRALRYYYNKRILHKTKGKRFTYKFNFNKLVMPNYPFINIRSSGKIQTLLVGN
In short, it runs like this: as §1

SPIB, sequence (Q01892 whole entry): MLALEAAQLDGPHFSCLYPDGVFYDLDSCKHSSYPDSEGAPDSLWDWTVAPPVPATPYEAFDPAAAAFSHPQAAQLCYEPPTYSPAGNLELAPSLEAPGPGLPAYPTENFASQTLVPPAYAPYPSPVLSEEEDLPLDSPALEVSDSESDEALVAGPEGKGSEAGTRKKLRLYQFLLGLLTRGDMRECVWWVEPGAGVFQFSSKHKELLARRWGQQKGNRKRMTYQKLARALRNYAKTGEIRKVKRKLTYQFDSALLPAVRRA

In the case of ACACCG, the binding signal in the assay with ELK1 was 1.05 fold enrichment (6-mer frequency, TF over GST control); in the assay with ERG, 1.13 fold enrichment (6-mer frequency, TF over GST control); with EHF it was 1.03 fold enrichment (6-mer frequency, TF over GST control); in the assay with SPIB, 1.06 fold enrichment (6-mer frequency, TF over GST control); with FEV it was 1.26 fold enrichment (6-mer frequency, TF over GST control); with ELF4, 1.11 fold enrichment (6-mer frequency, TF over GST control). In addition, the binding signal was 1.03 fold enrichment (6-mer frequency, TF over GST control) in the assay with ELK4; 1.03 fold enrichment (6-mer frequency, TF over GST control) in the assay with ETV2; 1.09 fold enrichment (6-mer frequency, TF over GST control) with ETV1; 1 fold enrichment (6-mer frequency, TF over GST control) with ERF; 1.04 fold enrichment (6-mer frequency, TF over GST control) in the assay with ETV3L; 1.07 fold enrichment (6-mer frequency, TF over GST control) with ETS2. For the same sequence, the binding signal with SPDEF is 1.09 fold enrichment (6-mer frequency, TF over GST control); with ETV7, 1.01 fold enrichment (6-mer frequency, TF over GST control); with ETV3, 1.03 fold enrichment (6-mer frequency, TF over GST control).
